Results from PubChem BioAssay (NCATS).
Records with an inconclusive call do not appear. Active and inactive are the calls of the source. Unless noted, calls come from the whole dose curve; as a rule, active = well fitted curve in either direction with a large enough effect (not every such curve was filed as active); inconclusive = small, poorly fitted or top-dose-only effect, or another doubt; inactive = flat fitted curve, though single readings scatter.

Columns and labels:
[1] = target: Lysosomal acid glucosylceramidase (Homo sapiens) (UniProt P04062); test: Glucocerebrosidase-p2 (AID 348; in the data active = potency below about 10 µM; note: potency is the fitted concentration of half-maximal effect); conditions: purified GBA, blue fluorogenic substrate, 40 min
How it was run: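 Compounds titrated from 0.6 nM upwards against 0.2 nM enzyme in pH 5.9 citric acid/KH2PO4, taurocholate, tween-20; blue fluorogenic substrate 80 uM, 40 min room temperature, stopped and read Ex 365/Em 440 for AC50.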

[2] = AP1 Signaling Pathway (AID 357); conditions: ME-180 AP-1-bla reporter, EGF-induced, beta-lactamase ratio, 5 h; at 7.69 µM (top of the series) unless noted; note: % is set by controls: 0 for no effect and ±100 for the full control effect
How it was run: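 ME-180 cells with beta-lactamase reporter under AP-1 response element, stimulated with EC50 EGF; compounds tested in titration series, 5 h at 37 °C. CCF4 substrate added 2.5 h at room temperature; 460/530 nm emission ratio gave %activity and AC50.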

[3] = NFAT Signaling Pathway (AID 444); conditions: Jurkat NFAT-bla M1, carbachol, beta-lactamase ratio, 5 h; at 7.69 µM (top of the series) unless noted;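 note: carbachol stimulus at about its EC50 of 1 µM final; % is set by controls: 0 for no effect and ±100 for the full control effect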
How it was run: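 Jurkat cells with NFAT-driven β-lactamase reporter and co-expressed M1 receptor, stimulated with carbachol (final 1 uM, ~EC50), compound titration, 5 h at 37 °C. CCF4 loaded 1 h at RT; 460/530 nm ratio gave %activity and AC50.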

[4] = Stat Signaling Pathway (AID 446); conditions: ME-180 SIE beta-lactamase reporter, IL-6 stimulated, 5 h; at 7.69 µM (top of the series) unless noted;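 note: ME-180 cervical cancer cells given 40 pM IL-6 alongside compound; SIE-controlled beta-lactamase reporter measured as 460/530 nm FRET emission ratio; % is set by controls: 0 for no effect and ±100 for the full control effect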
How it was run: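 Reporter line: ME-180 cervical carcinoma, SIE-beta-lactamase. Treatment: compound with 40 pM IL-6, 5 hrs, 37 C, in low-serum OPTI-MEM with 10 mM HEPES pH 7.3. Detection: 460/530 nm fluorescence.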

[5] = target: Glucocorticoid receptor (Homo sapiens) (UniProt P04150); test: GR-EFC Redistribution (AID 451; calls by dose curve; note: potency is the fitted concentration of half-maximal effect); conditions: CHO-K1 GR-EFC translocation, beta-gal luminescence, 2 h
How it was run: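 CHO-K1 cells expressing nuclear EA and GR-ED fragments of b-gal; compounds titrated up to 46 uM final, 2 h at 37 C. GR nuclear translocation read as complemented b-gal luminescence after 1 h RT detection.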

[6] = target: Mitogen-activated protein kinase 10 (Mus musculus) (UniProt Q61831); test: JNK3 AlphaScreen Assay (AID 530); conditions: JNK3 lysate, c-Jun phosphorylation; series mostly up to 57.1 µM;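 note: kinase came from lysate of stimulated human HepG2 cells; signal reports phosphorylation of biotinylated GST-cJun 1-79 at Ser73 with 10 µM ATP; % is set by controls: 0 for no effect and ±100 for the full control effect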
How it was run: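 qHTS format: compounds tested as titrations against IL-1beta/TNF-alpha-activated HepG2 lysate JNK3 with biotin-GST-cJun substrate and 10 uM ATP at room temperature. Loss of anti-phospho-cJun AlphaScreen signal indicates inhibition.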

[7] = target: 3',5'-cyclic-AMP phosphodiesterase 4B (Homo sapiens) (UniProt Q07343); test: qHTS Assay for Inhibitors of PDE-IV (AID 607; active = well fitted activation curve with a large enough effect in the main read-out, with a control signal flat, not every such curve was filed as active; note: % of control where 0% means no effect); conditions: HEK293 ACTOne CNG channel cells, membrane potential fluorescence; series mostly up to 22.9 µM
How it was run: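 Cell-based read-out of cAMP via a modified cyclic nucleotide-gated channel and membrane potential dye (535/590 nm) in HEK293 cells expressing PDE4 endogenously. Compounds tested up to 22.9 uM final; 100 uM RO 20-1724 reference.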

[8] = qHTS Assay for Lipid Storage Modulators (AID 1519; calls by dose curve); conditions: Drosophila S3 cells, BODIPY lipid droplet/cell ratio, laser cytometry, cells loaded with oleic acid; for activity change, negative = inhibition: at 57.5 µM (top of the series)
How it was run: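 Cells seeded at 5,000 per well were treated with compounds over a concentration series and loaded with oleic acid (400 uM, as added). Lipid droplet fluorescence (488 nm excitation, 500-530 nm channel) was read by laser-scanning cytometry and normalized to 20 uM Triacsin C.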

[9] = target: Cytochrome P450 1A2 (Homo sapiens) (UniProt P05177); test: p450-cyp1a2 (AID 410; calls by dose curve; note: potency is the fitted concentration of half-maximal effect); conditions: recombinant CYP1A2, luciferin-ME demethylation, luminescence; series mostly up to 57 µM
How it was run: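 Human CYP1A2 (20nM) demethylated Luciferin-ME at its Km (100uM) in 100mM KPO4. After 10 min compound preincubation, NADPH regeneration ran the reaction 60 min at room temperature. Luciferin was read by luminescence, normalized to 57 uM furafylline.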

[10] = target: Glucocorticoid receptor (Homo sapiens) (UniProt P04150); test: GR-GFP Redistribution (AID 450;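 active = compounds whose dose series gives a full or clear partial fitted curve of increased nuclear translocation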; note: potency is the fitted concentration of half-maximal effect); conditions: U2OS GR-GFP nuclear translocation, laser cytometry, 2 h
[11] = qHTS Assay for Identification of Small Molecule Agonists for Hypoxia Response Element Signaling Pathway (AID 914; active = well fitted activation curve with a large enough effect in the signal ratio, with a control signal flat, not every such curve was filed as active; the % refers to the signal ratio; note: potency is the fitted concentration of half-maximal effect); conditions: ME-180 (cervical carcinoma) HRE-bla reporter, beta-lactamase ratio, CoCl2, 17 h; activation: stronger effect = higher value
How it was run: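 qHTS titration; ME-180 HRE-bla cells; EC50 CoCl2 co-treatment, 17 h at 37 degrees Celsius; CCF4 dye, ex 405nm, em 460nm and 530nm; %Activity from ratio; AC50.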

[12] = Confirmation and Secondary Assay for Modulators of Hemoglobin Beta Chain Splicing at IVS2 654 locus (AID 910; active = well fitted curve in the direction sought with a large enough effect; an effect the other way counts as inactive or inconclusive;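 note: HeLa cells stably carrying EGFP split by mutant beta-globin IVS2-654 intron; % of control where 0% means no effect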); conditions: HeLa EGFP-654 splicing reporter, GFP fluorescence, 48 h; series mostly up to 38.3 µM
How it was run: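 HeLa cells stably expressing EGFP interrupted by β-globin IVS2-654 intron, seeded overnight in Opti-MEM/2% FCS, then treated 2 days at 37 °C. Restored splicing read as total peak GFP intensity per well by laser scanning cytometry (488 nm excitation, 500–520 nm emission); 500 nM antisense PNA as control.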

[13] = target: Ubiquitin carboxyl-terminal hydrolase 1 (Homo sapiens) (UniProt O94782); test: Inhibitors of USP1/UAF1: Pilot qHTS (AID 504865; active = well fitted curve in the direction sought with a large enough effect; an effect the other way counts as inactive or inconclusive;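 note: rhodamine fluorescence freed from ubiquitin-rhodamine substrate followed over time; top concentration of the series differs between compounds; % is set by controls: 0 for no effect and ±100 for the full control effect; nearly all actives have a fitted effect of over 35% in size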); conditions: purified USP1/UAF1, Ub-rhodamine cleavage fluorescence; series mostly up to 54.9 µM
How it was run: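 1nM USP1/UAF1 + cpd, 15 min RT; start w/ Ub-Rho 150nM final; kinetic FL 480/540 nm, 6 reads q60 s. Buffer 50mM HEPES pH 7.8, 0.5mM EDTA, 1mM TCEP, 0.01% Tween-20, 0.1 mg/ml BSA.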

[14] = target: Cytochrome P450 3A4 (Homo sapiens) (UniProt P08684); test: qHTS Assay for Inhibitors and Substrates of Cytochrome P450 3A4 (AID 884; active = well fitted curve in the direction sought with a large enough effect; an effect the other way counts as inactive or inconclusive; note: potency is the fitted concentration of half-maximal effect; nearly all actives have a fitted effect of over 50% in size); conditions: recombinant CYP3A4, Luciferin-PPXE luminescence; series mostly up to 57.1 µM
How it was run: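 20 nM human CYP3A4 with 25 uM Luciferin-PPXE (at KM) in 200 mM KPO4, preincubated 10 min with compound; NADPH regeneration started a 60 min RT reaction. Luciferin detected by luminescence, normalized to 57 uM ketoconazole as full inhibition.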

[15] = target: Cytochrome P450 3A4 (Homo sapiens) (UniProt P08684); test: qHTS Assay for Activators of Cytochrome P450 3A4 (AID 885; active = well fitted curve in the direction sought with a large enough effect; an effect the other way counts as inactive or inconclusive; note: nearly all actives have a fitted effect of over 65% in size); conditions: recombinant CYP3A4, Luciferin-PPXE luminescence, 60 min; series mostly up to 57.1 µM
How it was run: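 Signal was normalized against complete inhibition by 57 uM ketoconazole. The reaction used 20nM CYP3A4 with 25uM Luciferin-PPXE, 10-min compound preincubation and a 60-min NADPH-supported step at RT.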

[16] = Confirmation and Secondary Assay for Modulators of Hemoglobin Beta Chain Splicing at IVS2 705 locus (AID 930; active = well fitted curve in the direction sought with a large enough effect; an effect the other way counts as inactive or inconclusive;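 note: HeLa cells stably expressing the EGFP-705 splicing reporter; GFP fluorescence per well restored by corrected splicing of the IVS2-705 intron in EGFP; % of control where 0% means no effect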); conditions: HeLa EGFP-705 splicing reporter, GFP fluorescence, 48 h; series mostly up to 38.3 µM
How it was run: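 Secondary splice-site specificity test uses HeLa expressing CMV-driven EGFP interrupted by IVS2-705; cells were treated 2 days at 37C with 500 nM antisense PNA as positive control.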

[17] = measured here: cell count channel max response
[18] = measured here: lipid channel max response

3',5'-cyclic-AMP phosphodiesterase 4B (Homo sapiens), sequence (Q07343 whole entry, looked up): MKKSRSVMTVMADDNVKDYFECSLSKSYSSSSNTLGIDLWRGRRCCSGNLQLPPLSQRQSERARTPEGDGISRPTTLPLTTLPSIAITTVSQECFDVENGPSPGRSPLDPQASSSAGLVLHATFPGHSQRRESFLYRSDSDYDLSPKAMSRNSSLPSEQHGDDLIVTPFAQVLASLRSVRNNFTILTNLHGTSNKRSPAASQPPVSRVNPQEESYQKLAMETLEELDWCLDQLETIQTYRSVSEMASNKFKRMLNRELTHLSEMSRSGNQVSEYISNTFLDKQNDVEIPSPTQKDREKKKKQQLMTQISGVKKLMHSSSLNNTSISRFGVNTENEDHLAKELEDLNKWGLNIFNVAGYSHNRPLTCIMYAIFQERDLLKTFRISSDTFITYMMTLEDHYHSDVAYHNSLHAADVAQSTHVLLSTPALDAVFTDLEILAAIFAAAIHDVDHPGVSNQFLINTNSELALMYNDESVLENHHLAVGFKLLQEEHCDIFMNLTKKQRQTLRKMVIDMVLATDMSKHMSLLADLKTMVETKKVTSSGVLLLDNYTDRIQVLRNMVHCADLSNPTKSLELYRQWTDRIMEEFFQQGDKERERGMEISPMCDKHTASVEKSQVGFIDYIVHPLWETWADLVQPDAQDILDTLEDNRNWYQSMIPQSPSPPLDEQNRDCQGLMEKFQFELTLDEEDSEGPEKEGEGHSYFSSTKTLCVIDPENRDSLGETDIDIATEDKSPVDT
Lysosomal acid glucosylceramidase (Homo sapiens), sequence (P04062 whole entry, looked up): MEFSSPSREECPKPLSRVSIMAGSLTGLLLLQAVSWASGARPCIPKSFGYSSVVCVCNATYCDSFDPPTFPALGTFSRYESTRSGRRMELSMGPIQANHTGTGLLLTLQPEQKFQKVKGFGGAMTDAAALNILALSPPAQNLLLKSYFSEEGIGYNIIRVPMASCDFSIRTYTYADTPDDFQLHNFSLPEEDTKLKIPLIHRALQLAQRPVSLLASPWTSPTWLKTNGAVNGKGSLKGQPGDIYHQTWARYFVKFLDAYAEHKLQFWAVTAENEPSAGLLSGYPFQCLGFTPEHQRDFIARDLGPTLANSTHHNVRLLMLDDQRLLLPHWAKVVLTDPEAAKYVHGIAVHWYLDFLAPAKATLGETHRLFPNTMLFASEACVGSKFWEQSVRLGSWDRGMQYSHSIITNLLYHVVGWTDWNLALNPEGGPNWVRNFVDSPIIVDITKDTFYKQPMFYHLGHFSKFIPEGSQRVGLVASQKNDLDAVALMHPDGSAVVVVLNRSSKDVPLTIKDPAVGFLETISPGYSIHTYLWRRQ
Cytochrome P450 3A4 (Homo sapiens), sequence (P08684 whole entry, looked up): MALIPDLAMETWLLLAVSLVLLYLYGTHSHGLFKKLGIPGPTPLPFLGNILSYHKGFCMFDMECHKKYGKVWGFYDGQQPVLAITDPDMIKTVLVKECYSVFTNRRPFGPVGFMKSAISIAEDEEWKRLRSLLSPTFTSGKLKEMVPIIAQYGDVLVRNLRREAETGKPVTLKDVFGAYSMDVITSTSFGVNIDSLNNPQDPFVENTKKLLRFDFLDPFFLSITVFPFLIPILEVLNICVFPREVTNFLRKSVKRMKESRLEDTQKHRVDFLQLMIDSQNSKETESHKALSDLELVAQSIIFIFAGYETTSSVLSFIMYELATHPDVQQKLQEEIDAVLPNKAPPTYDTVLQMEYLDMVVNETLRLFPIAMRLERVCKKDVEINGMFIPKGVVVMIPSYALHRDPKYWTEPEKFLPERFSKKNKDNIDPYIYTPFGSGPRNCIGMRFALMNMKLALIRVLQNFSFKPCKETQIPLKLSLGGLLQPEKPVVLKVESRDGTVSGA
Cytochrome P450 1A2 (Homo sapiens), sequence (P05177 whole entry, looked up): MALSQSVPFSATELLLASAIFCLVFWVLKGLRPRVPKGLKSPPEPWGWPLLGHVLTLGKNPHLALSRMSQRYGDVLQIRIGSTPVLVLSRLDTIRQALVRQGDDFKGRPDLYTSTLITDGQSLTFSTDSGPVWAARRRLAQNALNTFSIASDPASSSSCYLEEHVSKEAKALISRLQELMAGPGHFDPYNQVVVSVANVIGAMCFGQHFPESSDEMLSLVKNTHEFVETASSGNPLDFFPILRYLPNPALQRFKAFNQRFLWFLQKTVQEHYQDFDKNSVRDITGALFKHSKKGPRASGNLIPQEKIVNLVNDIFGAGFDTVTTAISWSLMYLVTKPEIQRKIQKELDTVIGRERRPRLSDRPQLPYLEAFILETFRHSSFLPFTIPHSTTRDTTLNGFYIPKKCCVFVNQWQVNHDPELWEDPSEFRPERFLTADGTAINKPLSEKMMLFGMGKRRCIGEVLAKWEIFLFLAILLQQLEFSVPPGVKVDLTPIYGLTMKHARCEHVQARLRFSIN
Glucocorticoid receptor (Homo sapiens), sequence (P04150 whole entry, looked up, the tested form may be a part): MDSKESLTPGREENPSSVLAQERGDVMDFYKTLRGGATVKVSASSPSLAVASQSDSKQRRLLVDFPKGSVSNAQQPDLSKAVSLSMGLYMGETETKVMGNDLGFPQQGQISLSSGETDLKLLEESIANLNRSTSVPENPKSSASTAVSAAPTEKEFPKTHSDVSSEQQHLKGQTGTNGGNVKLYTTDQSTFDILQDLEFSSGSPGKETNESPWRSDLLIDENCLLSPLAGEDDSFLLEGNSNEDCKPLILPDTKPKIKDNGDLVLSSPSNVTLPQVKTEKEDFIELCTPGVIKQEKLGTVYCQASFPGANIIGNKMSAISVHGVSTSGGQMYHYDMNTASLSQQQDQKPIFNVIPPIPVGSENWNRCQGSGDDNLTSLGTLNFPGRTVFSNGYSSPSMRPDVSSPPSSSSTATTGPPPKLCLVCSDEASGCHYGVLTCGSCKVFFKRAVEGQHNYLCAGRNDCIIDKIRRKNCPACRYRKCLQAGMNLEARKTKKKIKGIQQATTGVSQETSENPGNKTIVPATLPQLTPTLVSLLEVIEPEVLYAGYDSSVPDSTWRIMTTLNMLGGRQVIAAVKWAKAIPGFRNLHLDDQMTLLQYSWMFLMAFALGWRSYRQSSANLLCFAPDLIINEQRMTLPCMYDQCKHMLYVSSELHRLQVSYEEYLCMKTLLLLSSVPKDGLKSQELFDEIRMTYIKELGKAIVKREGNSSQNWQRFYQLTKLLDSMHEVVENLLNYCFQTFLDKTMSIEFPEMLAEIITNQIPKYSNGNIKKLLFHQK
Ubiquitin carboxyl-terminal hydrolase 1 (Homo sapiens), sequence (O94782 whole entry, looked up): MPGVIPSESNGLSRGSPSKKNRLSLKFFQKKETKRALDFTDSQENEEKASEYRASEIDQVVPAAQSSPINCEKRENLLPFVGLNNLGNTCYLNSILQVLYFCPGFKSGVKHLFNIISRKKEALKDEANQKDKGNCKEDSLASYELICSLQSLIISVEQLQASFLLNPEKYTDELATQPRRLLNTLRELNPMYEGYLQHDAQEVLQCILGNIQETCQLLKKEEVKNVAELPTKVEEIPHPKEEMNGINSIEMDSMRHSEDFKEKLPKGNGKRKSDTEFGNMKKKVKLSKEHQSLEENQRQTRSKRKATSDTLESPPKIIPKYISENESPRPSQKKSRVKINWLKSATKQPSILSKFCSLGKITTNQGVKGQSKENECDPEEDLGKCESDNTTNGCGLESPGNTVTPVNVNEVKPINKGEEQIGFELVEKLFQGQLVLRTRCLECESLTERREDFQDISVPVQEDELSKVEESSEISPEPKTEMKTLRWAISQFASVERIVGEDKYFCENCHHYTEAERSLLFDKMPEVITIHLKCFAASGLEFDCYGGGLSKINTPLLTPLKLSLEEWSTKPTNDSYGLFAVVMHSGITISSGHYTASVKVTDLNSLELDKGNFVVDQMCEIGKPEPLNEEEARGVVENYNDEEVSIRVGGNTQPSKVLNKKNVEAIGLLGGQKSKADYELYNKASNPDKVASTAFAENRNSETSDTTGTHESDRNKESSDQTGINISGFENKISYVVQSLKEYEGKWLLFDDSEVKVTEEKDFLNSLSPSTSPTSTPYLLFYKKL

N#Cc1ccc(CN2CCCC3(CCNCC3)C2)cc1
inactive: Potency [1] > 11.4 µM | activity change, negative = inhibition [2] 6.69% | activity change, negative = inhibition [3] -22.5% | activity, negative = inhibition [4] -0.579% | Potency [5] > 46 µM | Potency [6] | Potency [7] | activity change, negative = inhibition [8] 1.45%
18.2%: max response [8, 18]
12.8%: max response [8, 17]

O=C(c1ccco1)N1CCC2(CC1)CCN(c1ccncc1)CC2
0.777%: max response [8, 18]
-3.62%: max response [8, 17]
inactive: Potency [1] > 11.4 µM | activity change, negative = inhibition [2] -14.6% | activity, negative = inhibition [4] 11.2% | Potency [5] > 46 µM | Potency [6] | Potency [7] | activity change, negative = inhibition [8] 3.95%

Cn1c(=O)c(-c2ccccc2)nc2cnc(N3CCNCC3)nc21
28.4%: max response [8, 18]
active: Potency [9] 12.6 µM | Potency [11] 3.16 µM
inactive: Potency [1] > 11.4 µM | Potency [10] > 9.22 µM | Potency [5] > 46 µM | Potency [6] | Potency [7] | activity change, negative = inhibition [8] 5.44%
18.4%: max response [8, 17]

CN1CCN(c2nc(-c3cccc(NS(C)(=O)=O)c3)nc3ccccc23)CC1
7.68%: max response [8, 17]
inactive: Potency [1] > 11.4 µM | activity change, negative = inhibition [2] 2.06% | activity change, negative = inhibition [3] 7.49% | activity, negative = inhibition [4] -8.68% | Potency [10] > 46 µM | Potency [5] > 46 µM | Potency [6] | Potency [12] | activity change, negative = inhibition [8] 4.29% | Potency [13]
8.93%: max response [8, 18]

CN1CCN(c2ncc3nc(-c4ccccc4)c(=O)n(CCC#N)c3n2)CC1
27.5%: max response [8, 18]
active: Potency [9] 20 µM | Potency [11] 3.16 µM
inactive: Potency [1] > 11.4 µM | Potency [10] > 9.22 µM | Potency [5] > 46 µM | Potency [6] | Potency [7] | activity change, negative = inhibition [8] 6.29%
19.8%: max response [8, 17]

COc1ccccc1CNc1ncnc2ccc(-c3ccc(N(C)C)cc3)cc12
inactive: Potency [1] > 11.4 µM | activity, negative = inhibition [4] -7.61% | Potency [10] > 46 µM | Potency [5] > 46 µM | Potency [7] | Potency [15] | Potency [12] | outcome [16] | activity change, negative = inhibition [8] 3.4%
-18%: max response [8, 17]
active: Potency [9] 0.794 µM | Potency [14] 2 µM
-15%: max response [8, 18]

COc1ccc(Oc2ncc3nc(CCc4ccccc4)c(=O)n(C)c3n2)cc1
9.28%: max response [8, 17]
inactive: Potency [1] > 11.4 µM | activity change, negative = inhibition [2] -17.4% | activity change, negative = inhibition [3] 2.43% | activity, negative = inhibition [4] -11.3% | Potency [10] > 9.22 µM | Potency [5] > 46 µM | Potency [6] | Potency [15] | activity change, negative = inhibition [8] -3.44%
8.21%: max response [8, 18]

O=C(Nc1cccc(F)c1)N1CCC2(CC1)CCN(C(=O)c1cc(C(F)(F)F)cc(C(F)(F)F)c1)CC2
inactive: Potency [1] > 11.4 µM | activity change, negative = inhibition [2] -6.27% | activity, negative = inhibition [4] 8.94% | Potency [5] > 46 µM | Potency [7] | activity change, negative = inhibition [8] -8.79%
-4.14%: max response [8, 17]
-9.94%: max response [8, 18]
